Data taken from PubChem BioAssay AID1495 (Sanford-Burnham Center for Chemical Genomics, 2009).
Results with a measured potency or affinity are listed apart. Calls of active or inactive are those of the source.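 The calls were made as follows: active = calorimetric dissociation constant under 10 µM against either the substrate-binding domain or full-length DnaK; inactive = the rest.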

The compounds below were run against Chaperone protein DnaK (Escherichia coli) (UniProt C3TRK2) (assay: E. coli DnaK binders, calorimetric Kd – biophysical, isothermal titration calorimetry, beta-domain, full-length DnaK, orthogonal assay for DnaK modulator project, SAR follow-up (AID 1495)). Details: purified DnaK, isothermal titration calorimetry binding.
In the case of `O=C(NCc1ccccc1F)c1cccs1`, the outcome was “inactive”. For `O=C(Nc1ncc2ccccc2n1)c1cccs1`, the outcome was “active”. In the case of `Cc1ccc(C(=O)NCc2ccc(F)cc2)o1`, the outcome was “inactive”. For `Cc1ccc(CNC(=O)c2ccc([N+](=O)[O-])o2)cc1`, the outcome was “inactive”. With `Cc1ccc(C(=O)NCc2ccc(Cl)cc2)o1` the outcome was “inactive”.
